A short description of assay [1]: rapamycin-like changes in RPL19A-GFP expression – cell-based, S. cerevisiae, multiplex flow cytometry, primary screen (AID 1862; in the data active = percent of DMSO control GFP below about 86%;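 note: lower values mimic rapamycin by blocking the RPL19A rise seen in DMSO cells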). To be noted: S. cerevisiae RPL19A-GFP strain, flow cytometry fluorescence, 3 h; at 10 µM; stronger effect = lower value.
Assay [2] in a line: TOR pathway GLN3 branch reporter MEP2-GFP changes – S. cerevisiae, multiplex flow cytometry, primary screen (AID 1867;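 active = GFP response, as percent of the DMSO control, above the screen-wide mean plus 3 SD, about 139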;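 note: median GFP channel fluorescence of barcode-gated MEP2-GFP cells measured by flow cytometry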). To be noted: S. cerevisiae MEP2-GFP strain, 3 h, at 10 µM, stronger effect = higher value.
Assay [3] in a line: TOR pathway RTG branch CIT2 reporter changes – S. cerevisiae, GFP fusion, multiplex flow cytometry, primary screen (AID 1870;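 active = percent response above a set limit, the screen-wide mean plus 3 SD, cut at about 130% in these data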;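 note: barcoded CIT2-GFP strain pooled with four other GFP strains with rapamycin as positive control; median GFP fluorescence per well over plate mean of DMSO wells so 100% = DMSO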). The conditions noted are these: S. cerevisiae CIT2-GFP expression, 3 h, at 10 µM, stronger effect = higher value.
A short description of assay [4]: TOR pathway LAP4-GFP level changes – S. cerevisiae, multiplex flow cytometry, primary screen (AID 1873;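 active = GFP signal, as percent of the solvent control, above the screen mean plus 3 SD, about 149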). To be noted: S. cerevisiae LAP4-GFP expression, 3 h, at 10 µM, stronger effect = higher value.
Assay [5] in a line: yeast AGP1-GFP level changes, GLN3 branch – cell-based, multiplex flow cytometry, S. cerevisiae, primary screen (AID 1887;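 active = GFP signal above the screen-wide mean plus 3 SD, that is over about 124.5% of the solvent control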;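 note: AGP1-GFP fusion strain of S. cerevisiae within a five-strain barcoded multiplex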). The conditions noted are these: 3 h, at 10 µM, stronger effect = higher value.
Assay [6] is described as follows: reduced mouse 2C T cell binding to pMHC/ICAM-1 vesicles – MLPCN validation set, flow cytometry, LFA-1/ICAM-1 modulator project, pilot screen (AID 2523;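 active = response below a set limit, under 55% cells CD8-positive and vesicle-bound, and CD8 cells' 90th-percentile brightness under 279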;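 for vesicle binding response: mean PE anti-B7-1 fluorescence of CD8+ cells relative to row control; 100% = QL9-loaded vesicles with DMSO vehicle in the same plate row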). The conditions noted are these: 2C mouse CD8+ T cells, at 7 µM, stronger effect = lower value; double positive events: measured here: CD8+/vesicle+ event percentage.
The target of assay [7] is Integrin beta-1 (Homo sapiens) + Integrin alpha-4 (Homo sapiens) (UniProt P13612+P05556). Description: alpha4beta1 integrin LIBS antibody binding reduction – U937 cells, HUTS-21 mAb, flow cytometry, validation set, VLA-4 allosteric modulator project, pilot screen (AID 2674;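 active = inhibition above 50%, about 3 SD of the validation set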;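 note: antibody binding induced by the VLA-4 ligand LDV present at three times its Kd; 0% = LDV ligand with antibody and no compound and 100% = antibody without LDV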). To be noted: HUTS-21 LIBS mAb binding, at 6.7 µM, stronger effect = higher value.
Assay [8] is described as follows: calorie-restriction mimetic ROS inhibitors, yeast – validation compound set, pilot screen (AID 2706;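 active = superoxide response below 65% of plate, a cut near 3 SD across the whole screen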;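 note: yeast exposed to compound for one week at 30 degrees C before staining; 100% = mean of all compound wells on the same plate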). The conditions noted are these: S. cerevisiae aging, superoxide DHE fluorescence; at 10 µM; stronger effect = lower value.
Assay [9] addresses Beta-adrenergic receptor kinase 1 (Homo sapiens) (UniProt P25098). Kind of assay: GRK2 binders displacing RNA aptamer, biochemical, validation, human GRK2, bead flow cytometry (AID 488806;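 active = aptamer binding inhibition above 30%, about 3 SD of noise from non-fluorescent compounds; inactive = inhibition at or below 30%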). The conditions noted are these: bead-bound GRK2, FAM-aptamer displacement, at 10 µM, stronger effect = higher value.
Assay [10] addresses Beta-2 adrenergic receptor (Homo sapiens) (UniProt P07550). Description: agonist-induced loss of surface beta2AR – cell-based, FAP fluorogen, flow cytometry, validation set, pilot screen (AID 504459;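 active = percent response above 42, roughly 3 SD of non-fluorescent test compounds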;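 note: agonist-driven loss of surface beta2AR via internalization measured by FAP dye flow cytometry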). The conditions noted are these: Am2.2-beta2AR cells, at 10 µM, stronger effect = higher value.
Assay [11] addresses AP-2 complex subunit beta (Homo sapiens) (UniProt P63010). Kind of assay: beta-arrestin/AP2 interaction blockers – biochemical, validation set, GST-AP2 beads, flow cytometry, pilot screen (AID 504541;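 active = inhibition above 54%, about 3 SD of non-fluorescent compounds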;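 note: AP2 carries R879A mutation and is captured from E. coli lysate; bead-bound FITC arrestin peptide fluorescence measuring arrestin peptide binding to AP2; 0% = DMSO wells and 100% = excess unlabeled arrestin peptide control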). The conditions noted are these: FITC arrestin peptide, at 10 µM, stronger effect = higher value.
Assay [12] can be described thus: cytosolic pH regulators acting via V-ATPase – S. cerevisiae, pHLuorin, HTS validation (AID 504600; in the data active = response above about 15%;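 note: plate controls were DMSO for no effect and reference compound for full effect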). To be noted: V-ATPase proton transport, at 10 µM, stronger effect = higher value.
The subject of assay [13] is anti-desmoglein-3 scFv antibody binding to human DSG3. Kind of assay: blockers of pathogenic pemphigus antibody–desmoglein-3 binding – biochemical, validation compound set, bead-based, flow cytometry, pilot screen (AID 588368;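 active = binding below the plate cutoff, the plate median minus 3 SD, with a reading above zero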;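 note: signal is the median channel fluorescence of bead-bound GFP antibody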). The conditions noted are these: Protein G beads, DSG3-Fc, scFv-GFP binding, at 10 µM, stronger effect = lower value.
The subject of assay [14] is Botulinum neurotoxin type F light chain protease (Clostridium botulinum). Description: Clostridium botulinum type F light chain protease inhibitors, microsphere substrate cleavage, validation (AID 588459). The conditions noted are these: multiplex microsphere protease substrate cleavage assay, flow cytometry; at 10 µM; stronger effect = higher value.
Assay [15] has as its target Botulinum neurotoxin type A (Clostridium botulinum) (UniProt P0DPI0). Description: BoNT/A light chain protease inhibitors, biochemical, multiplex microsphere flow cytometry, validation set (AID 588460). To be noted: at 10 µM, stronger effect = higher value.
Assay [16] has as its target Lethal factor (Bacillus anthracis) (UniProt P15917). Description: Bacillus anthracis lethal factor inhibition, microsphere flow cytometry protease assay, validation at 10 µM (AID 588461). The conditions noted are these: multiplex microsphere protease cleavage assay, stronger effect = higher value.
The nature of assay [17]: Nile Red efflux blockade in pump-expressing yeast – validation compound set, multiplex, phenotypic, pilot screen (AID 588506;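 active = efflux inhibition above 0.42, the validation set average plus 4 SD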;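 note: Nile Red retained in cells so higher fluorescence means more efflux inhibition; 0 = negative control wells and 1 = enniatin B 25 µM full block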). To be noted: S. cerevisiae pump-expressing triplex, Nile Red efflux flow cytometry; at 10 µM; stronger effect = higher value.
Assay [18] deals with ATP-binding cassette sub-family B member 6 (Homo sapiens) (UniProt Q9NP58). Kind of assay: blockers of ABCB6-driven porphyrin uptake – K562-ABCB6 cells, flow cytometry, validation set, pilot screen (AID 588550;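 active = inhibition above the screen-wide mean plus 3 SD, about 51%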;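 note: 0% = DMSO wells and 100% = benzethonium chloride 70 µM positive control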). The conditions noted are these: K562-ABCB6 porphyrin accumulation, 1 h, at 10 µM, stronger effect = higher value.
A short description of assay [19]: AML differentiation inducers, ER-HoxA9 marrow cells – cell-based, GFP/MAC1 double positive, flow cytometry, validation set, primary screen (AID 588685;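 active = differentiation response of at least 50%, scaled between solvent and reference control, from cells with both markers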;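 note: compound exposure lasts four days before antibody staining and flow analysis; 0% = DMSO wells and 100% = 5 µM fulvestrant positive control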). The conditions noted are these: stronger effect = higher value.

Results filed as inconclusive are left out. Active and inactive are the calls of the source. Unless noted, the rule behind the calls is not given here.

For the compound `CC(C)NC(C)C(=O)c1ccc2ccccc2c1` (configuration not stated), the percent of DMSO control GFP in assay [1] is 104% (inactive). The GFP response vs DMSO is 99.6% (inactive) in assay [2] and 113% (inactive) in [4]. Moreover, in [3], the percent response of DMSO control is 98.6% (inactive). Further, the GFP response, % of DMSO in [5] was 107% (inactive). The compound further displayed a double positive events in assay [6] of 63.7%. Besides, the vesicle binding response in [6] was 278% (inactive). The inhibition in assay [7] is -0.43% (inactive); in assay [11], -7.53% (inactive); in [14], 1.8% (inactive); in assay [15] it was 2% (inactive); in assay [16], 1.1% (inactive); in [18] it was 106% (active). The superoxide response (% of plate) in assay [8] is 121% (inactive). In [9], the aptamer binding inhibition is 1% (inactive). The response in assay [10] was 14.8% (inactive); in assay [12], 3.67% (inactive). Moreover, in assay [13], the binding (% of control) was 98.4% (inactive). Besides, in [17], the efflux inhibition (fraction of control) was -0.28 (inactive). Also, in assay [19], the differentiation response is 108% (active).

On to `CCOc1ccc(C2C(C#N)=C(N)Oc3c2c(=O)oc2ccccc32)cc1` (configuration not stated), for which the percent of DMSO control GFP in assay [1] was 104% (inactive). Further, the GFP response vs DMSO is 99.6% (inactive) in assay [2] and 102% (inactive) in assay [4]. Moreover, the percent response of DMSO control in assay [3] is 102% (inactive). Further, in assay [5], the GFP response, % of DMSO is 101% (inactive). This compound also registered a double positive events in assay [6] of 59.3%. In addition, in assay [6], the vesicle binding response is 213% (inactive). For the same compound, the inhibition in assay [7] was 9.13% (inactive); in [11] it was 22.7% (inactive); in assay [14], -0.4% (inactive); in assay [15], 0.3% (inactive); in [16], 0.5% (inactive); in assay [18], 5% (inactive). Further, in [8], the superoxide response (% of plate) was 103% (inactive). The aptamer binding inhibition in assay [9] is 4% (inactive). Besides, the response was -0.19% (inactive) in [10] and -3.38% (inactive) in assay [12]. Further, the binding (% of control) in assay [13] is 104% (inactive). The efflux inhibition (fraction of control) in assay [17] is -0.13 (inactive). Moreover, in assay [19], the differentiation response was -23.2% (inactive).

`CN1CC[C@@]23CCCC[C@@H]2[C@@H]1Cc1ccc(O)cc13`: in assay [1], the percent of DMSO control GFP was 99.4% (inactive). In addition, the GFP response vs DMSO in assay [2] was 110% (inactive); in [4], 98.6% (inactive). The percent response of DMSO control in assay [3] was 96.6% (inactive). Further, the GFP response, % of DMSO in [5] is 100% (inactive). Also, in assay [6], the double positive events was 60.4%. Further, the vesicle binding response in assay [6] is 47.7% (inactive). Also, the inhibition is -0.45% (inactive) in assay [7]; 9.83% (inactive) in [11]; -10% (inactive) in assay [14]; -1.6% (inactive) in assay [15]; -1.3% (inactive) in assay [16]; 2% (inactive) in [18]. The superoxide response (% of plate) in [8] was 109% (inactive). The aptamer binding inhibition in [9] was -1% (inactive). The results for the response in [10] and in assay [12] were 2.76% (inactive) and -1.79% (inactive), respectively. Also, the binding (% of control) in assay [13] is 92% (inactive). In assay [17], the efflux inhibition (fraction of control) was -0.07 (inactive). The differentiation response in assay [19] is 3.18% (inactive).

For `CCOc1ccc(N2C(=O)NC(=O)/C(=C\c3cc(OC)c(OC)cc3[N+](=O)[O-])C2=O)cc1`, the percent of DMSO control GFP in [1] is 102% (inactive). For the same compound, the GFP response vs DMSO is 97.7% (inactive) in assay [2] and 89.3% (inactive) in [4]. The percent response of DMSO control in assay [3] is 109% (inactive). Besides, the GFP response, % of DMSO in [5] is 103% (inactive). The same compound showed a double positive events in assay [6] of 60.3%. Further, in assay [6], the vesicle binding response was 144% (inactive). In addition, the inhibition in assay [7] is -7.79% (inactive); in assay [11], 7.81% (inactive); in assay [14] it was -3.1% (inactive); in assay [15], -0.2% (inactive); in assay [16] it was 4.2% (inactive); in assay [18], -11% (inactive). The superoxide response (% of plate) in assay [8] was 107% (inactive). Besides, the aptamer binding inhibition in [9] was 0% (inactive). Also, the response in assay [10] is 7.81% (inactive); in assay [12], -4.04% (inactive). For the same compound, in [13], the binding (% of control) is 97.9% (inactive). Further, the efflux inhibition (fraction of control) in assay [17] was -0.15 (inactive). For the same compound, the differentiation response in assay [19] is 17.4% (inactive).

For the compound `COc1ccc(C(=O)N2CCCC2=O)cc1`, in assay [1], the percent of DMSO control GFP was 104% (inactive). The figures for the GFP response vs DMSO in assay [2] and in assay [4] were 107% (inactive) and 130% (inactive), respectively. Moreover, in assay [3], the percent response of DMSO control was 105% (inactive). The GFP response, % of DMSO in [5] is 117% (inactive). The same compound had a double positive events in assay [6] of 61.6%. In addition, the vesicle binding response in assay [6] was 241% (inactive). Moreover, the inhibition in assay [7] is -6.23% (inactive); in assay [11], 61% (active); in assay [18], 4% (inactive). The superoxide response (% of plate) in assay [8] is 94.5% (inactive). Moreover, the aptamer binding inhibition in [9] was -4% (inactive). Besides, the values for the response in assay [10] and in assay [12] were -0.27% (inactive) and 2.82% (inactive), respectively. In [13], the binding (% of control) is 100% (inactive). Also, in assay [17], the efflux inhibition (fraction of control) is -0.04 (inactive). Further, the differentiation response in assay [19] was 3.88% (inactive).
